Assay outcomes from PubChem.
Most compounds without a hit are left out; they make up all but 3.1% or so of the library.
PAX8 reporter = lowers PAX8-driven luciferase in RMG-I cells | RMG-I TPO-luciferase reporter, SteadyGlo, 24 h | inhibition, % at 12.6 µM | 1.2% of 360,000 active | AID 652154;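 active = mean replicate inhibition at least 60% with every replicate also reaching 60%; inconclusive = only one of the two criteria is met; inactive = mean below 60% and not all replicates reaching 60%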;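 note: luciferase light reporting Pax8 driven TPO promoter activity; plate controls were median of neutral control wells for no effect and mitoxantrone controls for full effect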
HIV Env fusion = blocks HIV Env-driven cell-cell fusion; AID 651610; inhibition, % at 12.3 µM; HeLa-JRFL Env/CEM21 cell fusion, luciferase; 1.1% of 360,000 active;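 active = mean replicate inhibition score of at least 50 and every replicate individually at or above 50; inconclusive = only one of the two criteria met; inactive = mean below 50 and not all replicates reaching 50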;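 note: 0% = plate neutral controls and 100% = maraviroc near 300 nM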
Statin myotox sup = suppression of simvastatin myotoxicity | rescue of ATP level, % at 7.49 µM | C2C12 myotubes + simvastatin, ATP luminescence, 48 h; scaled: DMSO 0, geranylgeraniol control 100 | 0.78% of 330,000 active;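 active = mean ATP rescue above about 67%, or every replicate alone reaching that limit, limit read from the data, passing the limit was not always enough; inconclusive = no clear call, values can overlap the other calls; inactive = mean under the limit and some replicate under it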;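 note: myotubes were challenged with 10 µM simvastatin during compound exposure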
miR-122 sensor = inhibitors of miR-122 in Huh7 cells; AID 602342; activation (reporter increase), % at 12.5 µM; Huh7 miR-122 Renilla luciferase sensor, 48 h; neutral wells = 0, positive control = 100; 0.3% of 340,000 active;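 active = mean replicate activation score at least 90 and every replicate individually at or above 90; inconclusive = only one of the two criteria met; inactive = neither criterion met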;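 note: higher luciferase means less miR-122 activity so hits act as miR-122 inhibitors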
EWS-Fli inh = inhibitors of EWS/Fli oncoprotein transcriptional activity; A673 NR0B1-luciferase reporter, viability-normalised; inhibition, % at 12.6 µM; 0.67% of 350,000 active; AID 651661;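 active = mean inhibition of at least 50% after viability correction, with every replicate also passing that limit; inconclusive = mean reaches 50% but only one of two replicates passes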;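 note: firefly luciferase signal divided by Alamar Blue viability fluorescence both relative to DMSO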
INS-1E GSIS act = GLuc luminescence reporter in INS-1E cells, primary screen for activators of glucose-dependent secretion of insulin. INS-1E GLuc reporter insulin secretion, 2-3 h. activation, % at 16.6 µM. 0.61% of 370,000 active. AID 743287;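 active = lowest replicate activation of at least 40%, so every replicate reaches that level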;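 note: 0% = median of neutral control wells and 100% = median of IBMX positive control wells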
An asterisk follows results filed as active; u = inconclusive; x = not tested or not shown; [ ] = dose if it differs, or a comment.

SMILES	PAX8 reporter	HIV Env fusion	Statin myotox sup	miR-122 sensor	EWS-Fli inh	INS-1E GSIS act
Cc1cccc(OCCCC(=O)Nc2ccccc2C(F)(F)F)c1	2	-3	97*	2	x	3
CCCCCCCCOC(=O)C1=C(C)Nc2nnnn2C1c1cccs1 (stereo not drawn)	x	26	0	8	x	43*
CC(C)NC(=O)N(C)C[C@@H]1Oc2ccc(NC(=O)Cc3cn(C)c4ccccc34)cc2C(=O)N([C@H](C)CO)C[C@@H]1C	3	x	-5	10[16.7 µM]	-9	-9
O=C(Nc1ccc(Oc2ccccc2)cc1)C1CCN(c2c3c(nc4ncnn24)CCC3)CC1	x	103*	28	-4	x	x
COCC(=O)N(C)C[C@H]1Oc2cc(-c3ccc(OC)cc3)ccc2S(=O)(=O)N([C@H](C)CO)C[C@@H]1C	x	5[16.7 µM]	-8	-8[16.7 µM]	-11	1
COc1cc(C2CC(=O)N(c3ccc(C)cc3)C(=O)C2)cc(OC)c1OC	20	-150	x	x	53*	7
Cc1ccccc1C(=O)O/N=C/c1c(N2CCOCC2)n(C)c2ccccc12	x	60*	-1	-3	x	x
COc1ccc(CN(C)C[C@@H]2Oc3ccc(NC(=O)CCC(F)(F)F)cc3CC(=O)N([C@H](C)CO)C[C@H]2C)cc1	-4	-17[16.7 µM]	102*	1[16.7 µM]	11	1
COc1ccc(-c2ccc3c(c2)[C@@H]2[C@@H](CCN2S(=O)(=O)c2ccc(OC)cc2)[C@H](CO)N3C)cc1	21	x	-21	0[16.7 µM]	-1	4
CCC(=O)Nc1ccc2c(c1)C(=O)N(C)C[C@@H](OC)[C@@H](C)CN(C(=O)c1ccc(F)cc1)[C@@H](C)CO2	x	20[16.7 µM]	-3	-5[16.7 µM]	6	-2
C[C@H](CO)N1C[C@H](C)[C@H](CN(C)S(=O)(=O)c2cccs2)Oc2ccc(NC(=O)NC3CCCCC3)cc2CC1=O	-12	84*[16.7 µM]	11	-2[16.7 µM]	4	-46
CC1CC(C)CN(CCCNC(=O)c2ccc3c(c2)NC(=O)C(N2CCCCC2)S3)C1 (stereo not drawn)	x	x	107*	-16	x	x
Cc1ccc(S(=O)(=O)Nc2nc(C)cc(NN)n2)cc1	9	-28	5	-4	6	46*
CCC(CC)COC(=O)C1=C(C)NC(=O)NC1c1cccc([N+](=O)[O-])c1 (stereo not drawn)	4	62*	-11	-5	13	-10
CCCCn1nc2cc(C(=O)NCc3cc(C(F)(F)F)cc(C(F)(F)F)c3)ccc2c1OC	5	63*	4	-6	-3	-9
Cc1cc(S(=O)(=O)NC2CCCCC2)ccc1OCC(=O)N1CCOCC1	x	x	x	11	6	-2
COc1ccc(N2CC(NS(=O)(=O)c3cccs3)CC2=O)cc1OC (stereo not drawn)	6	2	-2	-2	-4	41*
CO[C@@H](CN(C)S(=O)(=O)c1cccc(Cl)c1)[C@@H](C)CN([C@@H](C)CO)S(=O)(=O)c1cccc(Cl)c1	x	x	-13	x	9	-11
O=C(OCn1ncc(Br)c(Br)c1=O)c1ccc(F)cc1	x	x	-47	-6	x	x
C[C@H]1CN([C@@H](C)CO)C(=O)Cc2cc(NC(=O)Nc3cccc4ccccc34)ccc2O[C@H]1CN(C)S(=O)(=O)c1ccc(F)cc1	25	59*[16.7 µM]	44	-1[16.7 µM]	6	-2
CN(C)CCNC(=O)C(=O)c1c(-c2ccccc2)cc2ccccn12	-5	2	-6	-3	-3	0
COCC#Cc1cnc2c(c1)C(=O)N([C@@H](C)CO)C[C@H](C)[C@@H](CN(C)C(=O)C1CC1)O2	x	-14[16.7 µM]	15	-2[16.7 µM]	3	19
O=C(COC(=O)c1cnccn1)c1ccc(Br)cc1	x	-147	-4	-11	x	x
CN(C)C(=O)C[C@H]1C[C@@H]2c3cc(NS(=O)(=O)c4ccc(F)cc4)ccc3O[C@@H]2[C@H](CO)O1	-7	13[16.7 µM]	-1	3[16.7 µM]	-5	-1
C[C@H]1CN([C@@H](C)CO)C(=O)c2cc(C3=CCCC3)cnc2O[C@H]1CN(C)Cc1ccc(F)cc1	x	-28[16.7 µM]	8	-1[16.7 µM]	1	11
SMILES	PAX8 reporter	HIV Env fusion	Statin myotox sup	miR-122 sensor	EWS-Fli inh	INS-1E GSIS act
CC/C(O)=C1\C(=O)CC(c2ccccc2)CC1=NCCC(=O)O (stereo not drawn)	0	-4	x	x	11	12
Cc1ccccc1-c1cnc2c(c1)C(=O)N([C@H](C)CO)C[C@@H](C)[C@H](CN(C)C(=O)CN(C)C)O2	x	-38[16.7 µM]	15	3[16.7 µM]	-6	15
COc1ccc(NC(=O)N[C@@H]2CC[C@@H](CCn3cc(-c4ccccc4F)nn3)O[C@@H]2CO)cc1	-12	-132[16.7 µM]	-3	x	3	15
CC(=Nc1ccccc1)C1=C(O)C(Cc2cccc(F)c2)NC1=O (stereo not drawn)	45	-31	-51	158*	40	19
C[C@@H]1CN([C@@H](C)CO)C(=O)c2cc(-c3cccnc3)cnc2O[C@@H]1CN(C)C(=O)NC1CCCC1	x	-19[16.7 µM]	8	2[16.7 µM]	-8	12
C/C(=N\NC(=O)c1cccc(Br)c1)c1ccc(Br)cc1	-21	10	x	x	x	56*
COc1ccc(OCC(=O)NNc2c3ccccc3nc3ccccc23)cc1	x	59*	-6	2	x	x
N#C/C(=C/c1ccc(Sc2nc3ccccc3[nH]2)o1)c1cccc(F)c1	x	87*	-30	-2	x	-13
O=C1c2cccc3c([N+](=O)[O-])ccc(c23)C(=O)N1c1ccccn1	25	-331	55	-14	x	x
COc1cccc(C2NC(=S)NC(C)=C2C(=O)c2ccccc2)c1OC (stereo not drawn)	34	-2	-36	147*	u	0
CN(C)C(=O)c1ccc(-c2ccc3c(c2)[C@@H]2[C@@H](CCN2C(=O)C2CCCCC2)[C@H](CO)N3C)cc1	48	x	x	x	-2	-23
C[C@H](CO)N1C[C@H](C)[C@@H](CN(C)Cc2ccncc2)OCCCC[C@H](C)Oc2ccc(NC(=O)Nc3ccc(F)cc3)cc2C1=O	-3	15[16.7 µM]	41	-3[16.7 µM]	11	-4
Cc1cccc(N2CCN(C(=O)CCCSc3nc4ccccc4[nH]3)CC2)c1C	x	74*	-1	-6	x	-23
C[C@H](CO)N1C[C@H](C)[C@H](CN(C)Cc2ccc(-c3ccccc3)cc2)Oc2ccc(NC(=O)CCCCCC(=O)Nc3ccccc3N)cc2CC1=O	u	11[16.7 µM]	25	23[16.7 µM]	27	-41
Cn1cccc1C(=O)C(=O)Nc1cc(Cl)cc(Cl)c1	x	x	x	-6	x	x
Cc1ccc2c(CN3CCN(S(=O)(=O)c4ccc5c(c4)OCCO5)CC3)cc(=O)oc2c1C	x	93*	-22	1	x	x
